Results published in PubChem BioAssay (NCATS).
Values without a mark were called inactive. Active and inactive are the calls of the source. Calls come from the whole dose curve; as a rule, active = well fitted inhibition curve with a large enough effect; inconclusive = small, poorly fitted or top-dose-only effect; inactive = flat fitted curve, though single readings scatter.

tested on: Nanoluciferase (engineered Oplophorus gracilirostris luciferase); test: Primary Nanoluciferase (NLuc) qHTS assay for identification of artifact compounds. (AID 1845222); conditions: NLuc-conditioned medium, Nano-Glo luminescence, 5 min; series mostly up to 54.1 µM; activity, negative = inhibition: at the top concentration;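 for activity, negative = inhibition: 0% = DMSO and -100% = no enzyme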
Method in brief: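 Luminescence read-out of secreted NLuc in S16 cell conditioned medium (1:55); compounds tested with 15 min RT preincubation, then Nano-Glo substrate 1:100, 5 min. % inhibition vs no-enzyme and DMSO controls, 4-parameter Hill fit.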
Potency is the fitted concentration of half-maximal effect.

Compound	activity, negative = inhibition	Potency
CC/C=C\[C@H](O)[C@H](O)C1=C(C)C(=O)[C@]2(O1)C(=O)N[C@@](O)(C(=O)c1ccccc1)[C@@H]2O	-6.34% [at 25.7 µM]	–
O=C(/C=C/c1ccc(O)cc1)O[C@@H]1C[C@@](O)(C(=O)O)C[C@@H](O)[C@@H]1O	-0.375%	–
C=C(C(=O)O)[C@H]1C[C@]2(C)C(=O)CC[C@]23O[C@H]1C[C@@H]3C	-0.158%	–
CC1CC(O)/C=C/C(O)/C=C\C(=O)O1 (stereo not drawn)	3.01% [at 86.2 µM]	–
OC[C@@]1(O)CO[C@@H](OC[C@H]2O[C@@H](Oc3ccccc3)[C@H](O)[C@@H](O)[C@@H]2O)[C@@H]1O	-2.4%	–
COC1OC(=O)C2=C1C1(C)CCCC(C)(C)C1CC2O (stereo not drawn)	3.83%	–
COc1cc(/C=C/c2ccccc2)c(C(=O)O)c(O)c1CC=C(C)C	–	13.2 µM (active)
C[C@@H]1O[C@@H](OC(=O)Cc2ccccc2)[C@H](O)[C@H](O)[C@H]1O	1.77%	–
N=C(N)c1ccc2nc(-c3cc(CC(=O)NC(CC(=O)O)C(=O)O)cc(-c4cc(S(N)(=O)=O)ccc4O)c3O)[nH]c2c1 (stereo not drawn)	-11.3%	–
C/C1=C\CC[C@]2(C)O[C@H]2C(=O)c2c(C)coc2C1	2.13%	–
COC(=O)C1=COC(OC2OC(CO)C(O)C(O)C2O)C2C(C)CC(=O)C12O (stereo not drawn)	0% [at 25.7 µM]	–
CC1=CC23[C@H](C=C(C(=O)O)[C@@H]2COC(=O)[C@]3(O)CO)[C@@H]1C (stereo partly drawn)	-0.917%	–
CC(=O)/C=C/C1(O)C(C)=CC(=O)CC1(C)C (stereo not drawn)	2.46%	–
C=CC(C)(CC/C=C(\C)C(=O)OC)OC1OC(COC(=O)CC(C)(O)CC(=O)O)C(O)C(O)C1O (stereo not drawn)	-2.63% [at 25.7 µM]	–
C[C@]1(OC(=O)/C=C\c2ccc(O)cc2)C[C@@H](O)[C@]2(O)C=CO[C@@H](O[C@@H]3O[C@H](CO)[C@@H](O)[C@H](O)[C@H]3O)C12 (stereo partly drawn)	4.01% [at 25.7 µM]	–
Nc1nc(COC(=O)c2ccc([N+](=O)[O-])cc2)nc(Nc2ccccc2)n1	-8.2%	–
CC(C)=CCC[C@@](C)(O)[C@H]1CC[C@]2(C)[C@@H]1[C@H](O)CC1[C@@]3(C)CC[C@H](O[C@@H]4O[C@H](CO)[C@@H](O)[C@H](O)[C@H]4O[C@@H]4O[C@H](CO)[C@@H](O)[C@H](O)[C@H]4O)C(C)(C)[C@@H]3CC[C@]12C (stereo partly drawn)	0% [at 25.7 µM]	–

Compound	activity, negative = inhibition	Potency
C[C@H](/C=C/[C@@]1(O)[C@H](C)CC(=O)CC1(C)C)O[C@@H]1O[C@H](CO[C@@H]2OC[C@@H](O)[C@H](O)[C@H]2O)[C@@H](O)[C@H](O)[C@H]1O	1.54% [at 25.7 µM]	–
COC(=O)[C@H](Cc1ccc([N+](=O)[O-])cc1)NC(=O)c1cccc2ccccc12	0%	–
COc1cc(/C=C/C(=O)OC[C@H]2O[C@@H](OC3OC=C(C(=O)O)C4C(O)CC(C)(O)C34)[C@H](O)[C@@H](O)[C@@H]2O)cc(OC)c1O (stereo partly drawn)	4.57% [at 25.7 µM]	–
COC(=O)C1=CO[C@@H](O[C@@H]2O[C@H](CO)[C@@H](O)[C@H](O)[C@H]2O)[C@@H]2[C@@H](C(=O)O)CC[C@H]12	-1.58% [at 25.7 µM]	–
CCOc1nc2c(N)ncnc2n1CC	2.2%	–
C=C[C@H]1[C@H](O[C@@H]2O[C@H](CO)[C@@H](O)[C@H](O)[C@H]2O)OC=C2C(=O)N3Cc4c([nH]c5ccccc5c4=O)[C@@H]3C[C@H]21	1.83% [at 25.7 µM]	–
CC(=O)Nc1cccc2c1c(Sc1ccc(Cl)cc1)c(C)n2CC(=O)O	–	10.7 µM (active)
COc1cc(/C=C/C(=O)O[C@H]2C[C@@H]3C(C(=O)O)=CO[C@@H](O[C@@H]4O[C@H](CO)[C@@H](O)[C@H](O)[C@H]4O)[C@@H]3[C@H]2C)ccc1O	-0.164% [at 25.7 µM]	–
Cc1nc(-c2cccnc2)sc1C(=O)Nc1ccccc1-c1cn2c(CN3CCOCC3)csc2n1	-4.63%	–
CCC1=C(C)C(=O)C(C)CC12C(=O)CCC2C(=O)O (stereo not drawn)	-0.617%	–
OC[C@H]1O[C@@H](OC[C@H]2O[C@@H](OCc3ccccc3)[C@H](O)[C@@H](O)[C@@H]2O)[C@H](O)[C@@H](O)[C@@H]1O	0.733% [at 25.7 µM]	–
O=C(O)c1cc(C(F)(F)F)ccc1N1CC[C@H](OCc2ccccn2)C1	-2.9%	–
Nc1c(-c2ccccc2)nc(Cl)c2c(O)n[nH]c(=O)c12	-15%	–
CC(CNS(=O)(=O)C(C)C)c1ccc(-c2ccc(C#N)cc2)cc1 (stereo not drawn)	0.702%	–
CC1=C2C(=O)C=C(CO)C2[C@H]2OC(=O)[C@H](C)[C@@H]2[C@@H](OC(=O)Cc2ccc(O)cc2)C1 (stereo partly drawn)	0.341% [at 25.7 µM]	–
O=C(C[C@@H]1C(C(=O)O)=CO[C@@H](O[C@@H]2O[C@H](CO)[C@@H](O)[C@H](O)[C@H]2O)/C1=C\CO)OCCc1ccc(O)cc1	0.108% [at 25.7 µM]	–
